Measured values published in PubChem BioAssay AID1159580 (chemical genetic matrix, 2015).
The whole screen tested about 5,500 compounds, of which about 2,000 (36%) were called active. About 18% were inconclusive and are not listed. Rule as the data show it: active = normalized growth mostly below about 0.91 (no sharp cut-off); inconclusive = no clear call, values can overlap the other calls; inactive = mostly above about 0.92. This is one part of the list.

Assay: chemical genetic growth profiling, strain panel (AID 1159580);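 also: tested at 20 µM; growth read once vehicle control cultures reached saturation at 30 °C; 1 = growth at the plate median or of vehicle wells; lower values mean less growth of the strain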
Settings: growth OD

Measured: normalized growth

O=C1C=C(O)c2ccccc2C1=O
inactive: S. cerevisiae deletion strains, locus YJR043C, strain POL32, stronger effect = lower value 1.01 | S. cerevisiae deletion strains, locus YKL009W, strain mrt4, stronger effect = lower value 1.04 | S. cerevisiae deletion strains, locus YKL068W, stronger effect = lower value 0.942 | S. cerevisiae deletion strains, locus YKL085W, strain MDH1 (second series), stronger effect = lower value 0.947 | S. cerevisiae deletion strains, locus YKL085W, strain MDH1, stronger effect = lower value 0.947 | S. cerevisiae deletion strains, locus YKL160W, strain elf1, stronger effect = lower value 0.912 | S. cerevisiae deletion strains, locus YKR001C, strain vps1, stronger effect = lower value 0.9 | S. cerevisiae deletion strains, locus YKR091W, strain srl3, stronger effect = lower value 0.961 | S. cerevisiae deletion strains, locus YLL001W, strain dnm1, stronger effect = lower value 0.937 | S. cerevisiae deletion strains, locus YLL026W, stronger effect = lower value 0.952 | S. cerevisiae deletion strains, locus YLL041C, strain sdh2, stronger effect = lower value 0.939 | S. cerevisiae deletion strains, locus YLR027C, strain aat2, stronger effect = lower value 0.935 | S. cerevisiae deletion strains, locus YLR039C, strain RIC1, stronger effect = lower value 0.71 | S. cerevisiae deletion strains, locus YLR058C, strain SHM2, stronger effect = lower value 0.949 | S. cerevisiae deletion strains, locus YLR102C, strain apc9, stronger effect = lower value 0.982 | S. cerevisiae deletion strains, locus YLR113W, strain HOG1, stronger effect = lower value 0.867 | S. cerevisiae deletion strains, locus YLR221C, strain rsa3, stronger effect = lower value 0.925 | S. cerevisiae deletion strains, locus YLR258W, strain gsy2, stronger effect = lower value 0.944 | S. cerevisiae deletion strains, locus YLR262C, strain YPT6, stronger effect = lower value 0.82 | S. cerevisiae deletion strains, locus YLR268W, strain sec22, stronger effect = lower value 0.923 | S. cerevisiae deletion strains, locus YLR320W, strain mms22, stronger effect = lower value 0.949 | S. cerevisiae deletion strains, locus YLR330W, strain CHS5, stronger effect = lower value 0.959 | S. cerevisiae deletion strains, locus YLR342W, strain FKS1 (second series), stronger effect = lower value 1.04 | S. cerevisiae deletion strains, locus YLR342W, strain FKS1, stronger effect = lower value 0.948 | S. cerevisiae deletion strains, locus YLR357W, strain rsc2, stronger effect = lower value 0.932 | S. cerevisiae deletion strains, locus YLR370C, strain arc18, stronger effect = lower value 0.941 | S. cerevisiae deletion strains, locus YLR371W, strain rom2, stronger effect = lower value 0.966 | S. cerevisiae deletion strains, locus YLR384C, strain iki3, stronger effect = lower value 0.971 | S. cerevisiae deletion strains, locus YLR418C, strain cdc73, stronger effect = lower value 0.894 | S. cerevisiae deletion strains, locus YML016C, strain PPZ1, stronger effect = lower value 0.956 | S. cerevisiae deletion strains, locus YML032C, strain rad52, stronger effect = lower value 0.907 | S. cerevisiae deletion strains, locus YML120C, strain ndi1, stronger effect = lower value 0.93 | S. cerevisiae deletion strains, locus YML124C, strain tub3, stronger effect = lower value 0.964 | S. cerevisiae deletion strains, locus YMR078C, strain ctf18, stronger effect = lower value 0.989 | S. cerevisiae deletion strains, locus YMR125W, strain sto1, stronger effect = lower value 0.954 | S. cerevisiae deletion strains, locus YMR129W, stronger effect = lower value 0.937 | S. cerevisiae deletion strains, locus YMR205C, strain PFK2, stronger effect = lower value 0.994 | S. cerevisiae deletion strains, locus YMR223W, strain ubp8, stronger effect = lower value 0.944 | S. cerevisiae deletion strains, locus YMR307W, strain GAS1, stronger effect = lower value 0.863 | S. cerevisiae deletion strains, locus YNL067W, strain RPL9B, stronger effect = lower value 0.966 | S. cerevisiae deletion strains, locus YNL071W, strain lat1, stronger effect = lower value 0.945 | S. cerevisiae deletion strains, locus YNL128W, strain TEP1, stronger effect = lower value 0.974 | S. cerevisiae deletion strains, locus YNL183C, strain NPR1, stronger effect = lower value 0.884 | S. cerevisiae deletion strains, locus YNL209W, strain ssb2, stronger effect = lower value 0.941 | S. cerevisiae deletion strains, locus YNL233W, strain BNI4, stronger effect = lower value 0.978 | S. cerevisiae deletion strains, locus YNL248C, strain rpa49, stronger effect = lower value 0.951 | S. cerevisiae deletion strains, locus YNL250W, strain rad50, stronger effect = lower value 0.953 | S. cerevisiae deletion strains, locus YNL271C, strain bni1, stronger effect = lower value 0.941 | S. cerevisiae deletion strains, locus YNL298W, strain CLA4, stronger effect = lower value 0.968 | S. cerevisiae deletion strains, locus YNL307C, strain MCK1, stronger effect = lower value 0.968 | S. cerevisiae deletion strains, locus YNL322C, strain KRE1 (second series), stronger effect = lower value 0.944 | S. cerevisiae deletion strains, locus YNL322C, strain KRE1, stronger effect = lower value 0.971 | S. cerevisiae deletion strains, locus YNR049C, strain mso1, stronger effect = lower value 0.958 | S. cerevisiae deletion strains, locus YNR052C, strain pop2, stronger effect = lower value 0.941 | S. cerevisiae deletion strains, locus YOL006C, strain TOP1, stronger effect = lower value 0.865 | S. cerevisiae deletion strains, locus YOL012C, strain htz1 0.668 | S. cerevisiae deletion strains, locus YOL147C, strain pex11, stronger effect = lower value 0.955 | S. cerevisiae deletion strains, locus YOR001W, strain rrp6, stronger effect = lower value 0.931 | S. cerevisiae deletion strains, locus YOR061W, strain CKA2, stronger effect = lower value 0.979 | S. cerevisiae deletion strains, locus YOR069W, strain VPS5, stronger effect = lower value 0.971 | S. cerevisiae deletion strains, locus YOR070C, strain gyp1, stronger effect = lower value 0.956 | S. cerevisiae deletion strains, locus YOR080W, strain dia2, stronger effect = lower value 0.951 | S. cerevisiae deletion strains, locus YOR083W, strain WHI5, stronger effect = lower value 0.904 | S. cerevisiae deletion strains, locus YOR136W, strain idh2, stronger effect = lower value 0.952 | S. cerevisiae deletion strains, locus YOR144C, strain elg1, stronger effect = lower value 0.966 | S. cerevisiae deletion strains, locus YOR184W, strain ser1, stronger effect = lower value 0.918 | S. cerevisiae deletion strains, locus YOR265W, strain rbl2, stronger effect = lower value 0.944 | S. cerevisiae deletion strains, locus YOR270C, strain vph1, stronger effect = lower value 0.846 | S. cerevisiae deletion strains, locus YOR290C, strain snf2, stronger effect = lower value 0.902 | S. cerevisiae deletion strains, locus YOR316C, strain cot1, stronger effect = lower value 0.98 | S. cerevisiae deletion strains, locus YPL078C, strain atp4, stronger effect = lower value 0.897 | S. cerevisiae deletion strains, locus YPL106C, strain sse1, stronger effect = lower value 0.866 | S. cerevisiae deletion strains, locus YPL241C, strain CIN2, stronger effect = lower value 0.967 | S. cerevisiae deletion strains, locus YPR119W, strain clb2, stronger effect = lower value 0.966 | S. cerevisiae deletion strains, locus YPR141C, strain kar3, stronger effect = lower value 0.948 | S. cerevisiae deletion strains, locus YPR163C, strain tif3, stronger effect = lower value 0.995 | S. cerevisiae deletion strains, locus YPR167C, strain met16, stronger effect = lower value 0.956 | S. cerevisiae deletion strains, strain wtn01, stronger effect = lower value 0.967 | S. cerevisiae strains, strain wild type, stronger effect = lower value 0.978
active: S. cerevisiae deletion strains, locus YJR066W, strain TOR1, stronger effect = lower value 0.825 | S. cerevisiae deletion strains, locus YKR026C, strain gcn3, stronger effect = lower value 0.919 | S. cerevisiae deletion strains, locus YLR262C, strain YPT6 (second series), stronger effect = lower value 0.738 | S. cerevisiae deletion strains, locus YMR058W, strain fet3, stronger effect = lower value 0.872 | S. cerevisiae deletion strains, locus YMR231W, strain pep5, stronger effect = lower value 0.919 | S. cerevisiae deletion strains, locus YOR106W, strain vam3, stronger effect = lower value 0.863 | S. cerevisiae deletion strains, locus YOR231W, strain MKK1, stronger effect = lower value 0.797 | S. cerevisiae deletion strains, locus YPL051W, strain arl3, stronger effect = lower value 0.873 | S. cerevisiae deletion strains, locus YPL240C, strain hsp82, stronger effect = lower value 0.918 | S. cerevisiae deletion strains, locus YPL256C, strain CLN2, stronger effect = lower value 0.818
